# From publication doi:10.1101/2024.03.05.583629
# Target: pT7_6His-AlfaTag-ZIF268 (human, UniProt P18146 335-423)
# Assay: PADIT-seq
# Conditions: dsDNA, one strand shown
row,Sequence,binding signal [log2FC]
1,CTCGAGGATATCAAGATCTGGCCTCGGCTTCCCACGCGGAACCTCTAGCTAGCCGACTCACTATAGGGATAATCGCCCTGAGCAAAGACC,0.363 ± 0.0983
2,CTCGAGGATATCAAGATCTGGCCTCGGCATTTTACTTGGAACCTCTAGCTAGCCGACTCACTATAGGGATAATCGCCCTGAGCAAAGACC,0.0654 ± 0.0956
3,CTCGAGGATATCAAGATCTGGCCTCGGCATTTTAATAGGAACCTCTAGCTAGCCGACTCACTATAGGGATAATCGCCCTGAGCAAAGACC,0.0148 ± 0.0814
4,CTCGAGGATATCAAGATCTGGCCTCGGCGGAGTAAAAGGAACCTCTAGCTAGCCGACTCACTATAGGGATAATCGCCCTGAGCAAAGACC,0.0307 ± 0.0975
5,CTCGAGGATATCAAGATCTGGCCTCGGCATTTTATCTGGAACCTCTAGCTAGCCGACTCACTATAGGGATAATCGCCCTGAGCAAAGACC,0.0226 ± 0.102
6,CTCGAGGATATCAAGATCTGGCCTCGGCTGGCTAAAAGGAACCTCTAGCTAGCCGACTCACTATAGGGATAATCGCCCTGAGCAAAGACC,0.0373 ± 0.0882
7,CTCGAGGATATCAAGATCTGGCCTCGGCCTTTTAGAGGGAACCTCTAGCTAGCCGACTCACTATAGGGATAATCGCCCTGAGCAAAGACC,0.0179 ± 0.0928
8,CTCGAGGATATCAAGATCTGGCCTCGGCAGCCCACGCGGAACCTCTAGCTAGCCGACTCACTATAGGGATAATCGCCCTGAGCAAAGACC,0.806 ± 0.0795
9,CTCGAGGATATCAAGATCTGGCCTCGGCCTTTTATGCGGAACCTCTAGCTAGCCGACTCACTATAGGGATAATCGCCCTGAGCAAAGACC,0.00428 ± 0.0795
10,CTCGAGGATATCAAGATCTGGCCTCGGCCTATGGGCGGGAACCTCTAGCTAGCCGACTCACTATAGGGATAATCGCCCTGAGCAAAGACC,0.0355 ± 0.0969
